Drawing on PubChem BioAssay (NCI), this text covers growth inhibition for 21 molecules.

Each structure is given as a SMILES string. The panel holds about 79,000 compounds, 15% with a hit somewhere; the sample as a whole holds those more often. A number with no mark means an inactive call. The source made the active and inactive calls. No stated cut-off is given here; in the data, active means growth inhibition above about 70%; inactive means the rest.

The nature of assay [1]: NCI Yeast Anticancer Drug Screen. Data for the rad50 strain (AID 155).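 Further: 0% = growth of vehicle-only cultures of the same strain.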 As to conditions: S. cerevisiae rad50 strain growth inhibition; at 50.0 µM; hits give high values. The method in brief: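 Inhibition values express reduced yeast growth in compound-treated cultures relative to vehicle-treated controls.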
A short description of assay [2]: NCI Yeast Anticancer Drug Screen. Data for the mec2-1 strain (AID 157). To be noted: S. cerevisiae mec2-1 strain, at 50.0 µM, hits give high values. In short, it runs like this:
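Strain: mec2-1 (DNA repair/cell cycle alteration). Compound exposure, then growth measured; inhibition expressed relative to vehicle.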

A short description of assay [3]: NCI Yeast Anticancer Drug Screen. Data for the sgs1 mgt1 strain (AID 161).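 Further: 0% = growth of cultures given vehicle only.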 As to conditions: S. cerevisiae sgs1 mgt1 strain, at 50.0 µM, hits give high values. In short, it runs like this: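 Inhibition of yeast growth, normalised to vehicle-treated controls, is reported for a strain bearing genetic alterations in DNA damage repair.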
The nature of assay [4]: NCI Yeast Anticancer Drug Screen. Data for the cln2 rad14 strain (AID 165).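 Further: 0% = growth equal to vehicle treated cultures.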 As to conditions: S. cerevisiae cln2 rad14 strain, at 50.0 µM, hits give high values. The method in brief:
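Compounds are applied to the cln2 rad14 yeast strain, and growth is then compared with that of vehicle-treated cultures to give inhibition.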

The nature of assay [5]: NCI Yeast Anticancer Drug Screen. Data for the bub3 strain (AID 167). To be noted: S. cerevisiae bub3 mutant strain, at 50.0 µM, hits give high values. In short, it runs like this:
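Steps: expose the mutant yeast strain to compound; grow alongside vehicle-treated cultures; measure growth; express inhibition against the vehicle cultures.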

A short description of assay [6]: NCI Yeast Anticancer Drug Screen. Data for the mlh1 rad18 strain (AID 175). As to conditions: S. cerevisiae mlh1 rad18 strain growth inhibition; at 50.0 µM; hits give high values. The method in brief:
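Read-out is yeast growth inhibition, calculated against vehicle-only controls. The compound was applied to a strain engineered with DNA damage repair alterations.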

For `N=C(N)c1ccc(C(=N)N)cc1`, the growth inhibition in assay [1] is -16.4%; in assay [2] it was -14.3%; in assay [3], -20.3%; in assay [4] it was -0.35%; in assay [5], -0.75%; in assay [6] it was -33.2%.
For the molecule `CC1(C)CC(=O)C(C)(CCc2ccccc2)C(=O)C1`, the growth inhibition is -2.8% in assay [1]; 8.9% in assay [2]; 13.7% in assay [3]; -44.6% in assay [4]; -11.4% in assay [5]; -6.65% in assay [6].
Consider `COC(=O)CCOc1ccc(C)cc1`, for which the growth inhibition in assay [1] is 28.2%; in assay [2] it was 12.9%; in assay [3], 6.6%; in assay [4], 10.3%; in assay [5] it was -5.85%; in assay [6], -21.9%.
For `O=[N+]([O-])c1ccc(Sc2cccs2)c([N+](=O)[O-])c1`, the growth inhibition in assay [1] was -12.8%; in assay [2] it was 28.9%; in assay [3], 18.9%; in assay [4] it was 4.1%; in assay [5], 13.9%; in assay [6] it was 57%.
For `O=S(=O)(CCS(=O)(=O)c1ccccc1)c1ccccc1`, the growth inhibition in assay [1] was -11.4%; in assay [2] it was -10.2%; in assay [3], -22.9%; in assay [4], -41.5%; in assay [5], -15.3%; in assay [6] it was -0.1%.
As for `Cc1cc(Cl)c(O)c(C2(C(O)c3ccc(O)cc3)NC(=S)NC2=O)c1` (stereo unspecified), the growth inhibition in assay [1] is -20.4%; in assay [2], -17.1%; in assay [3], -25.6%; in assay [4], -6.5%; in assay [5] it was 4.95%; in assay [6], -6.75%.
Take `CCOC(=O)/C=C/c1ccccn1`: the growth inhibition is -15.3% in assay [1]; -9.5% in assay [2]; -35.5% in assay [3]; 11.9% in assay [4]; -12.8% in assay [5]; -25.6% in assay [6].
As for `CS(=O)(=O)CC(=O)c1ccc(Br)cc1`, the growth inhibition in assay [1] is -3.1%; in assay [2] it was -4.05%; in assay [3] it was 14.1%; in assay [4], -12.8%; in assay [5], -5.45%; in assay [6] it was 10.3%.
In the case of `O=C(O)C1C(C(=O)O)C2C3C4C1C1C2C3C41` (stereo unspecified), the growth inhibition in assay [1] is 2.9%; in assay [2] it was 3.15%; in assay [3], -4.2%; in assay [4], -21.9%; in assay [5], 13.3%; in assay [6], -0.15%.
For `COc1ccc(N2C(=O)C3c4[nH]c5ccccc5c4C4CCCCCCCCCC4C3C2=O)cc1` (stereo unspecified), the growth inhibition in assay [1] was -6.15%; in assay [2], -25.9%; in assay [3], 0%; in assay [4] it was -39.6%; in assay [5], -15.3%; in assay [6] it was -30.2%.
With `Cc1ccc2c3nc4ccccc4c-3csc2c1`, the growth inhibition in assay [1] is 99.2% (active); in assay [2], 99.4% (active); in assay [3], 99.4% (active); in assay [4], 99% (active); in assay [5] it was 99.2% (active); in assay [6], 99.3% (active).
`COc1ccc2c(c1)OCCN(C)OC2c1ccccc1` (stereo unspecified): the growth inhibition in assay [1] is -7.65%; in assay [2], -4.6%; in assay [3], -10.2%; in assay [4], 0.5%; in assay [5], 11.1%; in assay [6], -1.5%.
Turning to `O=C(c1ccccc1)c1c(O)c2ccccc2oc1=O`, the growth inhibition in assay [1] is -13.6%; in assay [2], -24%; in assay [3] it was -7.95%; in assay [4] it was -16.8%; in assay [5] it was -4.45%; in assay [6], -4.5%.
Regarding `COC1OC(COC(=O)Nc2ccccc2)C2OC12` (stereo unspecified), the growth inhibition in assay [1] is 8.45%; in assay [2], 2.8%; in assay [3] it was 24.6%; in assay [4], -55.4%; in assay [5] it was -10%; in assay [6], 1.25%.
For the molecule `CC(=O)OCC1OC(n2c(=S)n(-c3ccc([N+](=O)[O-])cc3)c(=O)c3ccccc32)C(OC(C)=O)C(OC(C)=O)C1OC(C)=O` (stereo unspecified), the growth inhibition in assay [1] was -6.3%; in assay [2], 19.1%; in assay [3], -9.55%; in assay [4], 19%; in assay [5], 11.8%; in assay [6] it was 9.1%.
`O=NN(CC1(O)OCC(O)C(O)C1O)C(Cc1c[nH]c2ccccc12)C(=O)O` (stereo unspecified): the growth inhibition in assay [1] is -8.7%; in assay [2] it was -22.9%; in assay [3], -27.1%; in assay [4], 2.1%; in assay [5], -0.5%; in assay [6], -4.8%.
As for `O=C1C=C(Nc2cccnc2)c2ccccc2C1=O`, the growth inhibition was 9.5% in assay [1]; -7.2% in assay [2]; 0.4% in assay [3]; 8.5% in assay [4]; 19.6% in assay [5]; 8.8% in assay [6].
With `N#CC1C(=O)NC(=O)C(C#N)C1c1ccc(Cl)cc1Cl` (stereo unspecified), the growth inhibition in assay [1] was 38.9%; in assay [2] it was 10.1%; in assay [3], 32.6%; in assay [4], 22.1%; in assay [5], -3.55%; in assay [6], 19.9%.
As to `CC(NC(=O)OCc1ccccc1)C(=O)Nc1ccc(C(=O)O)c(O)c1` (stereo unspecified), the growth inhibition in assay [1] is 5.55%; in assay [2], -5.1%; in assay [3], 11.9%; in assay [4], -9%; in assay [5] it was 45.1%; in assay [6], -10.8%.
Regarding `CC(=O)Nc1cc(-c2ccccc2)cc(-c2ccccc2)c1`, the growth inhibition was 11.6% in assay [1]; 0.4% in assay [2]; -2.55% in assay [3]; 1.5% in assay [4]; 10.7% in assay [5]; 22.4% in assay [6].
On to `CN(C)CCN=C1Nc2ccccc2C(=S)N2CSCC12` (stereo unspecified), for which the growth inhibition was -0.75% in assay [1]; 17.1% in assay [2]; -10.4% in assay [3]; -2.05% in assay [4]; 5.85% in assay [5]; 11.9% in assay [6].
